Compound activity: PubChem BioAssay, National Center for Advancing Translational Sciences (NCATS)
Compounds with a hit are over-represented: about 1.8% of the library has one in this group of screens.
VDR inh: blocks the human vitamin D receptor | hit rate 0.93% among 400,000 | Potency, µM, without a hit: max response, negative = inhibition, hits mostly inhibitors | P11473 | VDR-SRC2-3 peptide fluorescence polarization, 2 h | AID 504847; also: % is scaled to controls: 0 for no effect and ±100 for the full control effect
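The screen uses fluorescence polarization to detect compounds that interfere with recruitment of the SRC2-3 coactivator peptide to VDR; plates are read after 2 h at room temperature.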
KAT2A inh: blocks human GCN5L2 histone acetyltransferase; Q92830; AID 504327; Potency, µM (doses to about 58.9 µM), for the others: at the top dose activity change, negative = inhibition, most hits filed as inhibitors; GCN5L2 HAT assay, ThioGlo1 CoA-SH fluorescence; hit rate 0.21% among 390,000; also: % is scaled to controls: 0 for no effect and ±100 for the full control effect
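ThioGlo1-coupled HAT assay: 20nM GCN5L2, 70uM acetyl-CoA, 75uM H3(1-25) peptide, pH 7.5. Fluorescence read at 340/540nm at start and after 20 min at room temperature.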
TrxR1 substrate: is turned over as a substrate by rat TrxR1. Potency, µM (titrated, usually from 114 µM), for inactives: at the highest dose activity change, negative = substrate turnover. purified TrxR1 substrate turnover, NADPH consumption readout. O89049. AID 588456. hit rate 0.01% among 390,000; also: % is scaled to controls: 0 for no effect and ±100 for the full control effect; nearly all actives have a fitted effect of over 50% in size
Target sequence (O89049 whole entry, looked up): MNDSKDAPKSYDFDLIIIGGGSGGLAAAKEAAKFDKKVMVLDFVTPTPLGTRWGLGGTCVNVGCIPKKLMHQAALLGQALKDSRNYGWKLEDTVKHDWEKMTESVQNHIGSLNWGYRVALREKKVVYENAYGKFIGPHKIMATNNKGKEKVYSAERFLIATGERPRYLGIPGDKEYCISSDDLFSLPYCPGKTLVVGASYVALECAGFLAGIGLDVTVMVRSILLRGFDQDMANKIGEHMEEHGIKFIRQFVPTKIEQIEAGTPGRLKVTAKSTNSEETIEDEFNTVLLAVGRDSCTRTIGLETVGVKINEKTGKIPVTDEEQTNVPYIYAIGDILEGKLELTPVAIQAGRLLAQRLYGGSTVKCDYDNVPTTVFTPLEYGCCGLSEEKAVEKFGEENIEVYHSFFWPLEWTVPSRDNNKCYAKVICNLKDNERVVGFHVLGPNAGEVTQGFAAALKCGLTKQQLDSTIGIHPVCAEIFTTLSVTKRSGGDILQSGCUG
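Rat TrxR1, dispensed at 90 nM, was prereduced with 400 uM NADPH (final) for 5 min at ~22 deg C, then incubated with compound 15 min before 400 uM selenite. A first-read NADPH fluorescence drop versus no-compound background flagged substrates.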
rTrxR1 inhibitor: blocks rat thioredoxin reductase 1 | O89049 | recombinant rTrxR1, NADPH fluorescence consumption, selenite substrate | Potency, µM (highest dose often 114 µM), without a hit: at the top dose activity change, negative = inhibition, most hits filed as inhibitors | hit rate 1% among 390,000; also: % is scaled to controls: 0 for no effect and ±100 for the full control effect; nearly all actives have a fitted effect of over 65% in size
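Rat TrxR1 (90 nM in the dispensed reagent) was pre-reduced with 400 uM NADPH for 5 min at room temperature, then incubated with compound for 15 min. After 400 uM selenite was added, NADPH fluorescence (Ex 340/Em 450 nm) was followed for 8 min.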
VDR confirm: inhibits human vitamin D receptor, primary hit validation | Potency, µM, actives largely listed as inhibitors | AID 602199 | hit rate 89% among 840 | VDR-coactivator inhibition assay, qHTS confirmation | shares compounds with VDR inh
VDR FP: VDR (human) coactivator binding inhibition, fluorescein polarization; shares compounds with VDR inh; VDR-coactivator binding, fluorescein fluorescence polarization; Potency, µM (series often up to 57.1 µM), for inactives: at the top dose activity change, negative = inhibition, usual class: inhibitors; hit rate 48% among 840; AID 602200
VDR bla: confirmation of human vitamin D receptor inhibitors in reporter cells | shares compounds with VDR inh | hit rate 23% among 840 | VDR beta-lactamase reporter cells, FRET ratio; cells co-treated with VDR agonist LG190178 | Potency, µM (titrated, usually from 46.1 µM), inactives show at the highest dose activity change, negative = inhibition, usual class: inhibitors; also: % is scaled to controls: 0 for no effect and ±100 for the full control effect
VDR cytotox: counter-screen for vitamin D receptor inhibitors: cytotoxicity. hit rate 18% among 840. Potency, µM (titrated, usually from 48.3 µM), for the others: at the top dose activity change, negative = cytotoxicity, usual class: cytotoxic. cytotoxicity counter-screen, cell viability, qHTS. shares compounds with VDR inh;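 also: plate controls were DMSO for no effect and high-concentration cycloheximide for full effect; nearly all actives have a fitted effect of over 75% in size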
The depositor's hits bear a star; ? = inconclusive; nt = no result given; [ ] = remark or other dose. Calls follow the shape of the dose curve; as a rule, active = well fitted curve in the direction sought with a large enough effect; inconclusive = small, poorly fitted or top-dose-only effect, or another doubt; inactive = no such curve, though single readings can be large; an effect the other way counts as inactive or inconclusive. Potency is read from the fitted curve at half-maximal effect.

SMILES	VDR inh	KAT2A inh	TrxR1 substrate	rTrxR1 inhibitor	VDR confirm	VDR FP	VDR bla	VDR cytotox
Cc1ccc(NN2C(=O)C=C(c3ccccc3)C2=O)cc1	25.1µM*	-23.5%	-4.0%	6.31µM*	8.44*	?	?	-1.9%
CCOC(=O)COc1ccc(Br)cc1/C=C/c1[nH]c(=O)[nH]c(=O)c1[N+](=O)[O-]	14.1µM*	?	-0.3%	?	3.77*	?	-29.8%	?
CCCS(=O)(=O)c1ncc(Cl)c(C(=O)Nc2c(C(=O)Nc3ccccc3)oc3ccccc23)n1	-0.8%	-9.6%	-1.7%	7.0%	nt	nt	nt	nt
Fc1ccc(N=C2NN=C(c3cc(F)ccc3F)CS2)cc1	31.6µM*	-19.4%	12.5%[57.1 µM]	22.4%	?	?	4.2%	?
CCc1ccc(NC(=O)Cn2c(=O)n(-c3ccc(OC)cc3)c(=O)c3ccc(C(=O)NCc4ccc(C)cc4)cc32)cc1	5.0%	-3.2%	19.0%	25.0%	nt	nt	nt	nt
CCOC(=O)c1[nH]cc(-c2ccccc2)c1N1CCOCC1	22.4µM*	-15.1%	-10.0%	?	21.2*	?	14.1%	?
Cc1ccccc1CS(=O)(=O)c1nnc([C@H](Cc2ccccc2)NC(=O)OC(C)(C)C)o1	20µM*	?	-0.2%	0.631µM*	5.97*	3.55µM*	?	?
COC(=O)CNC(=O)C1Nc2ccc(OC(F)(F)F)cc2C2C=CCC12 (configuration not stated)	-1.5%	nt	-0.2%[57.1 µM]	-8.6%[57.1 µM]	nt	nt	nt	nt
COc1cc2nc(N3CCCN(C)CC3)nc(N(C)C)c2cc1OC	nt	nt	-4.1%	-32.3%	nt	nt	nt	nt
Cc1ccc(SC2=NS(=O)(=O)c3ccccc32)c(C)c1	35.5µM*	nt	-1.3%	?	7.08*	8.91µM*	?	21.2µM*
C=CCn1c(O)c(C2=c3ccccc3=NC2=O)c2ccccc21	20µM*	-5.6%	6.9%	-34.8%	16.8*	?	?	?
Cc1cc[n+](CC(=O)c2cccc([N+](=O)[O-])c2)c2ccccc12	16.4%	?	1.3%	10.1%	nt	nt	nt	nt
O=C(O)c1cc(/C=C/C(=O)c2cc(F)ccc2O)c2c(c1)COCO2	25.1µM*	-0.6%	-11.4%	44.7µM*	6.7*	?	27.0%	?
O=c1cc(-c2ccccc2)nc(SCc2nc(-c3cccc(C(F)(F)F)c3)no2)[nH]1	14.0%	-6.4%	1.4%[57.1 µM]	22.2%[57.1 µM]	nt	nt	nt	nt
O=C(Oc1ccccc1/C=C\C(=O)c1cc2ccccc2o1)c1cccc(F)c1	28.2µM*	-2.8%	-3.0%[57.1 µM]	-19.5%[57.1 µM]	10.6*	?	?	?
COc1cccc(/C=C2\C(=O)N(c3cccc(C)c3)C(=O)c3ccccc32)c1	?	-2.8%	-5.4%	?	7.94*	3.16µM*	-11.8%	7.3%
CN(C)CCNc1nc(-c2ccco2)c2c(c1C#N)CC(C)(C)OC2	-5.6%	-3.6%	50.2%	?	nt	nt	nt	nt
CCOc1ccc(C(=O)Nc2c(C(=O)Nc3ccccc3F)oc3ccccc23)cc1OCC	4.2%	-1.2%	0.1%	1.7%	nt	nt	nt	nt
COc1cc(C=O)cc(OC)c1[N+](=O)[O-]	nt	nt	4.6%	7.5%	nt	nt	nt	nt
Cc1cc(N2CCOCC2)ccc1/C=C\[N+](=O)[O-]	28.2µM*	-18.4%	5.4%[57.1 µM]	?	6.7*	43.0%	?	16.4µM*
COc1ccc(Oc2nc3c(c(=O)n(C)c(=O)n3C)n2Cc2ccccc2Cl)cc1	-15.0%	-1.2%	4.2%	20.7%	nt	nt	nt	nt
COc1ccc(CCn2c(=S)[nH]c(=O)c3cccnc32)cc1OC	nt	nt	-4.2%	-15.5%	nt	nt	nt	nt
c1cn2cc(-c3ccc4c(c3)OCO4)nc2s1	20µM*	-3.4%	1.8%	19.8%	?	?	21.7%	-28.9%
COc1ccccc1N1C(=O)C=C(Sc2nc(C)cc(C)n2)C1=O	?	-9.8%	11.2%[11.4 µM]	2.82µM*	2.82*	3.16µM*	20.6µM*	?
COc1ccc(NC(=O)/C(Cl)=C(/Cl)S(=O)Cc2ccc(Cl)cc2)cn1 (configuration not stated)	11.2µM*	-19.9%	1.8%	?	4.23*	2.82µM*	1.84µM*	11.2µM*
SMILES	VDR inh	KAT2A inh	TrxR1 substrate	rTrxR1 inhibitor	VDR confirm	VDR FP	VDR bla	VDR cytotox
CN(C)c1ccc(C2=Cc3ccccc3C2)cc1	nt	nt	8.2%	?	nt	nt	nt	nt
CC(C)(C)c1cc(=O)n(-c2ccccc2)[nH]1	10µM*	-3.0%	?	?	8.91*	8.91µM*	-1.2%	3.3%
COc1ccc(CN2[C@@H](CC(C)=O)c3ccc(/C=C/C(C)=O)cc3S2(=O)=O)cc1	79.4µM*	nt	7.7%	?	5.01*	?	?	?
COc1cccc(C(=O)Oc2ccccc2/C=C\C(=O)c2cc3ccccc3o2)c1	?	-9.2%	-7.0%	?	2.82*	3.16µM*	?	-21.7%
COc1cc([C@@H]2c3cc4c(cc3[C@@H](OC3OC5COC(C)OC5C(O)C3O)[C@H]3COC(=O)[C@H]23)OCO4)cc(OC)c1O (some centres not stated)	0.0%	0.2%	nt	nt	nt	nt	nt	nt
CC(C)C[C@@H](CC(=O)N[C@@H](CCC(=O)O)CC(=O)O)NC(=O)[C@@H]1CNCC[C@H]1NC(=O)C[C@H](CCCN)NC(=O)C[C@H](Cc1c[nH]c2ccccc12)NC(=O)[C@@H]1CCCC[C@H]1N	2.9%	nt	nt	nt	nt	nt	nt	nt
COCc1cc(=O)[nH]c(SCCS(=O)(=O)c2ccc(C)cc2)n1	1.5%	-2.8%	6.6%[57.1 µM]	1.0%[57.1 µM]	nt	nt	nt	nt
COc1ccc(SCC(Cc2ccccc2)N2CCN(CC(C)C)CCC2=O)cc1 (configuration not stated)	?	nt	-5.5%	87.6%	7.94*	?	4.3%	23.5%
Cc1ccc(CSC2=NS(=O)(=O)c3ccccc32)cc1	31.6µM*	nt	0.7%	-15.4%	14.1*	8.91µM*	-6.5%	-6.9%
FC(F)(F)c1cc(-c2ccccc2)nc(N2CCCCCC2)n1	-7.6%	-0.2%	6.6%	17.2%[57.1 µM]	nt	nt	nt	nt
Cc1ccc(Nc2c(-c3cc(Br)ccc3F)nc3cc(C)ccn23)cc1	4.3%	7.5%	38.5%	12.0%	nt	nt	nt	nt
